Screening data (PubChem)
Hits are enriched below; roughly 22% of the tested compounds scored in any of these assays.
Pf growth 48h: inhibits P. falciparum growth in the first generation, 48 h. P. falciparum luciferase growth in erythrocytes, 48 h. Potency, µM (highest dose often 28.7 µM), usual class: inhibitors. 310,000 compounds, 5.9% hits. AID 504832
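Luminescence readout; reporter = integrated firefly luciferase in P. falciparum. RBC culture at 2% hematocrit, 0.1% parasitemia final, 37 C/5% CO2; decreased signal taken as growth inhibition.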
Cycloheximide cs: counter-screen for Shiga toxin inhibitors: cycloheximide protein synthesis inhibition. cell reporter, cycloheximide protein synthesis inhibition counterscreen. max response, %. 300,000 compounds, 12% hits; in the data active = max response mostly above about 13%, no sharp cut-off; inactive = mostly below about 14%; also: read at 38.3 µM for the half of the compounds with a filed dose
Shiga inhibitor: Shiga toxin inhibition; inhibition, % at 38.7 µM; Vero cells, Shiga toxin protein synthesis inhibition reporter; 290,000 compounds, 9.2% hits; in the data active = inhibition mostly above about 28%, no sharp cut-off; inactive = mostly below about 43%
LmPK inh: inhibitors of Leishmania mexicana pyruvate kinase; Q27686; purified LmPK, Kinase-Glo ATP luminescence, 1 h; Potency, µM (titrated, usually from 57.5 µM), actives largely listed as inhibitors; 290,000 compounds, 0.37% hits; AID 1721
Target sequence (Q27686 whole entry, looked up): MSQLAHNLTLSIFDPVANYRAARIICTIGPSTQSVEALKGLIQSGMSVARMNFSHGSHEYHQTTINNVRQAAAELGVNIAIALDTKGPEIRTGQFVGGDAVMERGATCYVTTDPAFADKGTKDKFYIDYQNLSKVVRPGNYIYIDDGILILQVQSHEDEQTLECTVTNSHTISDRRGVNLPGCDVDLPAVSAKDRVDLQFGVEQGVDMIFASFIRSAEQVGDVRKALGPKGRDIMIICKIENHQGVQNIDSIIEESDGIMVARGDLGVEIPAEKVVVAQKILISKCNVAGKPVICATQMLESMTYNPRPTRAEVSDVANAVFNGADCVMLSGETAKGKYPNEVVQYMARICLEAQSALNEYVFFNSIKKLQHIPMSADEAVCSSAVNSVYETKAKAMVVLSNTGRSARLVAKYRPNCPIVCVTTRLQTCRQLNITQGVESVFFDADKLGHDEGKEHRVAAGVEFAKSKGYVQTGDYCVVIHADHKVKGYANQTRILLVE
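Pyruvate kinase activity monitored as ATP production (luciferase luminescence). Conditions: 0.1 nM enzyme, 0.5 mM PEP, 0.1 mM ADP, 1 h, RT; normalized against uninhibited and no-enzyme wells.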
Pf growth 96h: inhibits malaria parasite growth, 96 h; P. falciparum luciferase reporter growth, 96 h; Potency, µM (doses to about 28.7 µM), usual class: inhibitors; 320,000 compounds, 6.9% hits
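Two-generation exposure (96 h) targets delayed-death phenotype. Reporter parasites carrying integrated firefly luciferase, in red cells at 2% hematocrit and 0.05% parasitemia final, kept at 37 C, 5% CO2; luminescence loss indicates inhibition.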
Hits are given with their value; – = inactive; ? = inconclusive; · = no result given; [ ] = remark or other dose. Unless noted, calls follow the shape of the dose curve; as a rule, active = well fitted inhibition curve with a large enough effect; inconclusive = small, poorly fitted or top-dose-only effect, or another doubt; inactive = no such curve, though single readings can be large or run the other way.

SMILES | Pf growth 48h | Cycloheximide cs | Shiga inhibitor | LmPK inh | Pf growth 96h
CCN(c1ccc(NC(=O)COC(=O)c2ccc(C)s2)cc1)C(C)C | – | 19 | – | – | –
COc1cc([N+](=O)[O-])ccc1NC(=O)CCCOc1cc(C)ccc1C | – | – | – | – | ?
COc1ccc(C(=O)CSc2nnc(-c3ccc(C)cc3)o2)cc1 | – | – | – | – | –
O=C1C=C(c2ccc(OC(F)(F)F)cc2)C[C@@H](c2ccc(Cl)cc2)C1 | ? | · | · | · | –
C(=C\c1nc2ccccc2[nH]1)/c1ccccc1 | – | 21 | 68 | 8.9µM | ?
COc1cccc(NC(=O)c2cc3ccccc3oc2=O)c1 | – | 42 | · | – | ?
Cc1cnc(-c2nnc(N(C)C(=O)c3ccccn3)s2)cn1 | – | – | – | – | –
Cn1c(=O)c2c(nc(NCCNC(=O)c3ccco3)n2Cc2ccc(F)cc2)n(C)c1=O | ? | – | – | – | –
COc1ccccc1-c1nnc(Nc2nc3c(OC)cccc3s2)o1 | ? | – | 45.1 | – | ?
CCOC(=O)c1cc(-c2ccncc2)nc2c1c(C)nn2-c1ccccn1 | 5.9µM | – | – | – | 13µM
COc1ccc2c(c1OC)C(=O)N(c1nccs1)C2 | – | 34 | – | – | –
O=C(Nc1nc(-c2cccs2)c(-c2ccccc2)s1)c1ccco1 | – | 18 | – | – | –
CCN1C(=O)/C(=C/C=C2/SCCN2C)SC1=S | – | 59 | 78 | – | –
CCC(C)c1ccc(NC(=O)N2CCN(C(=O)C3CCCO3)CC2)cc1 (stereo not drawn) | – | – | – | – | –
CCCN1CCc2c(sc(NC(=O)Cc3ccc(F)cc3)c2C(N)=O)C1 | – | – | – | – | –
COc1cccc(NC(=O)CN(C)C(=O)c2cc(-c3ccc(C)o3)nc3ccccc23)c1 | 12µM | · | · | · | 9.3µM
O=c1cc(CSc2nnnn2-c2ccccc2)nc2scc(-c3ccccc3)n12 | ? | – | – | – | 8.3µM
CC(=O)c1ccc(N2CCN(C(=O)c3c(-c4ccccc4Cl)noc3C)CC2)cc1 | ? | – | – | – | –
C#CCSc1nnc(-c2sc(-c3ccccc3)nc2C)n1C | – | 18 | – | – | ?
O=C(NC1CCCC1)C(c1ccccc1)N(C(=O)c1ccno1)c1ccccc1 (stereo not drawn) | – | – | – | – | 7.4µM
COc1ccc([N+](=O)[O-])cc1N(CC(=O)NCCCOC(C)C)S(C)(=O)=O | – | – | – | – | ?
CCOC(=O)C1CCN(C2=C(NS(=O)(=O)c3ccc(Cl)cc3)C(=O)c3ccccc3C2=O)CC1 | ? | – | – | – | ?
C=C(C)n1c(=O)[nH]c2ccccc21 | – | – | – | – | ·
Cc1ccc(NC(=O)C2CCCN(c3ncccn3)C2)c(C)c1 (stereo not drawn) | – | 33 | 49 | – | 13µM
Cc1ccc(S(=O)(=O)CCc2ccccn2)cc1 | – | – | – | – | ·
SMILES | Pf growth 48h | Cycloheximide cs | Shiga inhibitor | LmPK inh | Pf growth 96h
O=C(OCN1C(=O)c2ccccc2C1=O)c1cc(S(=O)(=O)N2CCOCC2)ccc1F | – | · | · | · | –
COc1ccc(OC)c(NC(=O)c2cc(-c3ccc(C)cc3O)n[nH]2)c1 | 10µM | – | – | – | ·
COc1ccc(C(c2nnnn2C(C)C)N2CCN(C(=O)c3ccco3)CC2)cc1 (stereo not drawn) | – | – | – | – | –
Cc1cccn2c(=O)c(-c3nnn[nH]3)cnc12 | – | · | · | · | ?
Cc1ccc(Cc2nc(-c3ccncc3)no2)cc1 | – | – | 54.2 | – | –[1.15 µM]
CCCC1Cc2nc(Cl)c(C#N)cc2CO1 (stereo not drawn) | – | – | – | – | –
C#CCOCCOCCOCCNc1nc(N2CCN(C(=O)C(Cc3cc4ccccc4[nH]3)n3cc(C(N)Cc4ccc(O)cc4)nn3)CC2)nc(N2CCN(C(=O)C(Cc3cc4ccccc4[nH]3)n3cc(C(N)Cc4ccc(O)cc4)nn3)CC2)n1 (stereo not drawn) | 2.3µM | – | – | – | ?
COc1cccc(C(=O)Nc2sc3c(c2C#N)CCN(C(C)=O)C3)c1 | – | 25 | – | –[11.5 µM] | –
COc1ccccc1C(=O)Nc1ccc2c(c1)CN(C(=O)CSC)CC2 | – | – | – | – | ?
CCNC(=O)c1cc2c(=O)n3cccc(C)c3nc2n(CCc2ccccc2)c1=N | 1.65µM | – | – | – | ·
O=C(O)c1nn(CC(=O)N2CCN(S(=O)(=O)c3ccc(Cl)cc3)CC2)c(=O)c2ccccc12 | – | – | – | – | –
COc1ccc(C2(C)NC(=O)N(CC(=O)Nc3ccc(C)cc3Br)C2=O)cc1OC (stereo not drawn) | ? | – | – | – | 3.7µM
Fc1ccc(-n2c(CN3CCCCC3)n[nH]c2=S)cc1 | – | – | – | – | –
O=C(OCCCOC(=O)c1ccc([N+](=O)[O-])o1)c1ccc([N+](=O)[O-])o1 | 13µM | · | · | · | –
Cc1ccnc2nc(C(=O)Nc3ccc(N4CCOCC4)cc3)nn12 | – | 27.6 | 74.3 | ? | –[5.75 µM]
CCOC(=O)CCN(Cc1sccc1C)S(=O)(=O)c1ccc(F)cc1 | – | – | – | – | ·
O=C(Nc1nnc(SCC(=O)N2CCCC2)s1)C1CC(=O)N(c2ccc(F)cc2)C1 (stereo not drawn) | – | – | – | – | 12µM
CCn1c(CC(=O)Nc2ccccc2)nnc1SCC(=O)NC1CCCC1 | – | – | – | – | ?
O=[N+]([O-])c1ccc(N/N=C/c2sc(N3CCOCC3)nc2-c2ccccc2)c(S(=O)(=O)Nc2ccccc2Cl)c1 | 1.5µM | – | – | – | ?
CCCCCCCc1c(O)nc(SCCN2CCOCC2)[nH]c1=O | – | – | – | – | –
CCCNC(=O)c1[nH]c(C)c(C(C)=O)c1C | ? | – | – | – | –
CC(C)(C)CC(C)(C)c1ccc(OCCOCC[N+](C)(C)Cc2ccccc2)cc1 | 0.93µM | · | · | · | 0.47µM
CCOC(=O)c1sc(N)c(C(=O)Nc2ccccc2)c1C | – | 27 | 46 | – | –
COc1cccc(/C=C2/SC(=S)N(CCCC(=O)Nc3ccc(O)cc3)C2=O)c1 | ? | 27 | 44 | – | ?
COc1ccc(CCC(=O)N2CCN(S(=O)(=O)c3cccs3)CC2)cc1 | – | · | · | · | –
SMILES | Pf growth 48h | Cycloheximide cs | Shiga inhibitor | LmPK inh | Pf growth 96h
COc1cc(CNc2ccccc2SC)ccc1O | – | – | 69.7 | – | –
O=C(NC1CCCC1)C(c1ccncc1)N(C(=O)c1csnn1)c1ccccc1 (stereo not drawn) | – | – | – | – | 5.9µM
CN1CCC(OC(=O)C23CCC(C)(C(=O)O2)C3(C)C)CC1 (stereo not drawn) | – | – | – | – | ·
COc1ccc(N2CS(=O)CC2=O)cc1 (stereo not drawn) | – | – | – | – | –
CSc1nsc(SCC(=O)Nc2cccc(C(=O)O)c2)n1 | – | – | – | – | –
O=C(NC1CCCCC1)c1cc2nc3c(c(C(F)(F)F)n2n1)CCCC3 | – | 45 | 79 | – | –[5.75 µM]
NC(=O)c1ccc(NC(=O)CNC(c2ccccc2)c2ccccc2)cc1 | ? | – | – | – | –
COc1ccc2oc(=O)c(C(=O)Nc3ccccc3-c3ccccc3)cc2c1 | – | – | – | – | ·
CC(=O)Nc1cccc(NC(=O)c2ccc(C(=O)Nc3cccc(NC(C)=O)c3)nc2)c1 | – | – | – | – | ?
Cc1ccc(C(=O)Nc2ccc(CN3CCS(=O)(=O)CC3)cc2)cc1C | – | 36 | 73 | – | –
CC(NC(=O)c1ccc(Br)s1)c1ccncc1 (stereo not drawn) | – | – | – | – | –
O=C(CSc1nnnn1C1CCCC1)NCc1ccc2c(c1)OCO2 | – | – | – | – | 10µM
Cc1[nH]c(-c2ccc(F)cc2)cc1C(=O)N1CCN(c2ccccc2)CC1 | – | – | – | – | –
CCCCOc1ccc(/C=C/C2=CC(C)(C)NC(=S)N2)cc1OCC | ? | – | – | – | –
